What all share (assay): HT-SELEX; high values mean tight binding
Holding throughout (conditions): protein: recombinant; vector His6-GST; dsDNA, one strand shown

One assay addresses T1, SALL4 ZFC4 WT (HT-SELEX) (Mus musculus, UniProt Q8BX22 870-940).
T1 sequence: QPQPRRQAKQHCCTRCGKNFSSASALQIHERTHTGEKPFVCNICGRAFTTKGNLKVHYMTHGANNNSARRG
The gist of the method:
(§1)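 DNA from a random library (1.5 µg in the first cycle, 200 ng afterwards) was incubated with purified recombinant mouse SALL4 zinc finger cluster 4, residues 870–940 (1 µg), for 10 min at room temperature in 100 µl buffer: 10 mM Tris–HCl pH 7.5, 50 mM NaCl, poly(dI-dC), DTT. Bound complexes were pulled down on Ni2+ beads, washed and PCR-amplified, and the selection was repeated for up to 6 cycles in triplicate. MiSeq reads were scanned for 6-mers, and binding signal is each canonical k-mer's read fraction as fold change over the initial random library.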

Assay [1] concerns the target T2, SALL4 ZFC4 R900W (HT-SELEX) (Mus musculus, UniProt Q8BX22 870-940, R900W).
T2 sequence: T1 sequence with R31W
The gist of the method:
as §1

Assay [2] addresses T3, SALL4 ZFC4 G921D (HT-SELEX) (Mus musculus, UniProt Q8BX22 870-940, G921D).
T3 sequence: T1 sequence with G52D
The gist of the method: as §1

Consider 42 sequences from publication PMC9838217, “Structure of SALL4 zinc finger domain reveals link between AT-rich DNA binding and Okihiro syndrome”.

Where a chain is given by its changes, count along the chain named.

With AATGCT, the binding signal with SALL4 ZFC4 WT (HT-SELEX) is 1.15 ± 0.0126 fold-change vs cycle 0; in assay [1] it was 1.19 ± 0.0201 fold-change vs cycle 0; in assay [2] it was 1.225 ± 0.011 fold-change vs cycle 0.

GTATTA: the results for the binding signal (in the assay with SALL4 ZFC4 WT (HT-SELEX); in assay [1]; in assay [2]) were 2.23 ± 0.186 fold-change vs cycle 0, 1.98 ± 0.125 fold-change vs cycle 0 and 1.76 ± 0.141 fold-change vs cycle 0, respectively.

For GCTAAA, the binding signal amounted to 0.898 ± 0.0417 fold-change vs cycle 0 in the assay with SALL4 ZFC4 WT (HT-SELEX), 1 ± 0.0491 fold-change vs cycle 0 in assay [1] and 1.03 ± 0.0278 fold-change vs cycle 0 in assay [2].

For TCATCA, the binding signal with SALL4 ZFC4 WT (HT-SELEX) was 1.46 ± 0.0322 fold-change vs cycle 0; in assay [1], 1.56 ± 0.0457 fold-change vs cycle 0; in assay [2] it was 1.49 ± 0.0698 fold-change vs cycle 0.

Take CCTTAC: the binding signal amounted to 0.944 ± 0.0541 fold-change vs cycle 0 with SALL4 ZFC4 WT (HT-SELEX), 1.06 ± 0.0559 fold-change vs cycle 0 in assay [1] and 1.04 ± 0.0333 fold-change vs cycle 0 in assay [2].

For CTTTGA, the binding signal in the assay with SALL4 ZFC4 WT (HT-SELEX) came out at 1.2 ± 0.0763 fold-change vs cycle 0; in assay [1] it was 1.36 ± 0.0716 fold-change vs cycle 0; in assay [2] it was 1.33 ± 0.077 fold-change vs cycle 0.

As for CAGTAC, the binding signal with SALL4 ZFC4 WT (HT-SELEX) was found to be 0.772 ± 0.0398 fold-change vs cycle 0; in assay [1], 0.92 ± 0.0398 fold-change vs cycle 0; in assay [2] it was 0.957 ± 0.0386 fold-change vs cycle 0.

In the case of CTAGCC, the binding signal with SALL4 ZFC4 WT (HT-SELEX) is 0.314 ± 0.031 fold-change vs cycle 0; in assay [1], 0.395 ± 0.0257 fold-change vs cycle 0; in assay [2], 0.508 ± 0.064 fold-change vs cycle 0.

Turning to AGAACA, the binding signal with SALL4 ZFC4 WT (HT-SELEX) turned out to be 1.26 ± 0.0155 fold-change vs cycle 0; in assay [1], 1.39 ± 0.0297 fold-change vs cycle 0; in assay [2], 1.34 ± 0.0563 fold-change vs cycle 0.

CACATC: the values for the binding signal (in the assay with SALL4 ZFC4 WT (HT-SELEX); in assay [1]; in assay [2]) were 0.757 ± 0.0342 fold-change vs cycle 0, 0.861 ± 0.0321 fold-change vs cycle 0 and 0.929 ± 0.0433 fold-change vs cycle 0, respectively.

Regarding CATAGG, the binding signal with SALL4 ZFC4 WT (HT-SELEX) was found to be 0.854 ± 0.0242 fold-change vs cycle 0; in assay [1], 0.918 ± 0.0253 fold-change vs cycle 0; in assay [2] it was 0.978 ± 0.022 fold-change vs cycle 0.

ATACCC: the binding signal in the assay with SALL4 ZFC4 WT (HT-SELEX) is 0.85 ± 0.0409 fold-change vs cycle 0; in assay [1], 0.935 ± 0.04 fold-change vs cycle 0; in assay [2], 0.962 ± 0.0418 fold-change vs cycle 0.

Consider CAGTAG, for which the binding signal stood at 0.806 ± 0.0679 fold-change vs cycle 0 in the assay with SALL4 ZFC4 WT (HT-SELEX), 0.908 ± 0.0926 fold-change vs cycle 0 in assay [1] and 0.954 ± 0.0684 fold-change vs cycle 0 in assay [2].

Take ATTGCC: the binding signal with SALL4 ZFC4 WT (HT-SELEX) is 0.502 ± 0.0233 fold-change vs cycle 0; in assay [1], 0.566 ± 0.0263 fold-change vs cycle 0; in assay [2], 0.699 ± 0.0539 fold-change vs cycle 0.

GTATAA: the binding signal with SALL4 ZFC4 WT (HT-SELEX) was 2.08 ± 0.124 fold-change vs cycle 0; in assay [1], 1.96 ± 0.165 fold-change vs cycle 0; in assay [2], 1.74 ± 0.197 fold-change vs cycle 0.

Regarding GTAACA, the binding signal turned out to be 1.36 ± 0.0267 fold-change vs cycle 0 with SALL4 ZFC4 WT (HT-SELEX), 1.52 ± 0.0694 fold-change vs cycle 0 in assay [1] and 1.39 ± 0.0863 fold-change vs cycle 0 in assay [2].

Regarding GGGTGA, the binding signal worked out at 0.483 ± 0.00743 fold-change vs cycle 0 with SALL4 ZFC4 WT (HT-SELEX), 0.541 ± 0.0302 fold-change vs cycle 0 in assay [1] and 0.632 ± 0.0295 fold-change vs cycle 0 in assay [2].

Regarding CTAAAG, the binding signal in the assay with SALL4 ZFC4 WT (HT-SELEX) was 1.22 ± 0.0556 fold-change vs cycle 0; in assay [1], 1.43 ± 0.0823 fold-change vs cycle 0; in assay [2] it was 1.34 ± 0.112 fold-change vs cycle 0.

For ACAACG, the binding signal with SALL4 ZFC4 WT (HT-SELEX) is 0.592 ± 0.0372 fold-change vs cycle 0; in assay [1] it was 0.676 ± 0.029 fold-change vs cycle 0; in assay [2], 0.769 ± 0.0401 fold-change vs cycle 0.

For the sequence CTAAAC, the binding signal with SALL4 ZFC4 WT (HT-SELEX) is 1.16 ± 0.0729 fold-change vs cycle 0; in assay [1], 1.33 ± 0.0737 fold-change vs cycle 0; in assay [2] it was 1.27 ± 0.0849 fold-change vs cycle 0.

Regarding GAGTAC, the binding signal is 0.903 ± 0.0224 fold-change vs cycle 0 with SALL4 ZFC4 WT (HT-SELEX), 0.992 ± 0.045 fold-change vs cycle 0 in assay [1] and 1.04 ± 0.0172 fold-change vs cycle 0 in assay [2].

As to AGATAG, the figures for the binding signal (in the assay with SALL4 ZFC4 WT (HT-SELEX); in assay [1]; in assay [2]) were 1.35 ± 0.0403 fold-change vs cycle 0, 1.5 ± 0.0704 fold-change vs cycle 0 and 1.43 ± 0.117 fold-change vs cycle 0, respectively.

In the case of ACCACA, the binding signal worked out at 0.701 ± 0.0312 fold-change vs cycle 0 with SALL4 ZFC4 WT (HT-SELEX), 0.793 ± 0.0317 fold-change vs cycle 0 in assay [1] and 0.841 ± 0.0188 fold-change vs cycle 0 in assay [2].

Consider ACCAAG, for which the binding signal with SALL4 ZFC4 WT (HT-SELEX) was found to be 0.816 ± 0.0198 fold-change vs cycle 0; in assay [1], 0.935 ± 0.0459 fold-change vs cycle 0; in assay [2], 0.983 ± 0.0112 fold-change vs cycle 0.

Take CAAGAG: the binding signal came to 0.839 ± 0.0412 fold-change vs cycle 0 with SALL4 ZFC4 WT (HT-SELEX), 1.03 ± 0.0313 fold-change vs cycle 0 in assay [1] and 1.015 ± 0.00973 fold-change vs cycle 0 in assay [2].

Turning to AATGAC, the binding signal with SALL4 ZFC4 WT (HT-SELEX) is 1.18 ± 0.09 fold-change vs cycle 0; in assay [1], 1.36 ± 0.06 fold-change vs cycle 0; in assay [2] it was 1.3 ± 0.105 fold-change vs cycle 0.

Turning to ACTGTC, the binding signal amounted to 0.75 ± 0.0397 fold-change vs cycle 0 with SALL4 ZFC4 WT (HT-SELEX), 0.857 ± 0.0177 fold-change vs cycle 0 in assay [1] and 0.901 ± 0.0149 fold-change vs cycle 0 in assay [2].

Take TGAAAA: the binding signal came to 2.04 ± 0.151 fold-change vs cycle 0 with SALL4 ZFC4 WT (HT-SELEX), 1.73 ± 0.0528 fold-change vs cycle 0 in assay [1] and 1.57 ± 0.0962 fold-change vs cycle 0 in assay [2].

With CAGTCC, the binding signal in the assay with SALL4 ZFC4 WT (HT-SELEX) came to 0.44 ± 0.0267 fold-change vs cycle 0; in assay [1] it was 0.544 ± 0.0287 fold-change vs cycle 0; in assay [2], 0.63 ± 0.0382 fold-change vs cycle 0.

As for ACAAGC, the binding signal in the assay with SALL4 ZFC4 WT (HT-SELEX) came out at 0.616 ± 0.0453 fold-change vs cycle 0; in assay [1], 0.707 ± 0.0111 fold-change vs cycle 0; in assay [2], 0.798 ± 0.0212 fold-change vs cycle 0.

Consider ACTGCA, for which the binding signal with SALL4 ZFC4 WT (HT-SELEX) is 0.647 ± 0.0528 fold-change vs cycle 0; in assay [1], 0.7299 ± 0.00625 fold-change vs cycle 0; in assay [2] it was 0.797 ± 0.0181 fold-change vs cycle 0.

In the case of CGTAAA, the binding signal came out at 1 ± 0.0348 fold-change vs cycle 0 in the assay with SALL4 ZFC4 WT (HT-SELEX), 1.08 ± 0.0147 fold-change vs cycle 0 in assay [1] and 1.05 ± 0.0379 fold-change vs cycle 0 in assay [2].

With CCTGAG, the binding signal with SALL4 ZFC4 WT (HT-SELEX) was found to be 0.502 ± 0.0217 fold-change vs cycle 0; in assay [1], 0.614 ± 0.0126 fold-change vs cycle 0; in assay [2], 0.691 ± 0.0156 fold-change vs cycle 0.

In the case of CAGAGA, the figures for the binding signal (with SALL4 ZFC4 WT (HT-SELEX); in assay [1]; in assay [2]) were 0.765 ± 0.0216 fold-change vs cycle 0, 0.92 ± 0.0161 fold-change vs cycle 0 and 0.951 ± 0.0212 fold-change vs cycle 0, respectively.

Consider ATACGC, for which the results for the binding signal (with SALL4 ZFC4 WT (HT-SELEX); in assay [1]; in assay [2]) were 0.486 ± 0.0113 fold-change vs cycle 0, 0.531 ± 0.0184 fold-change vs cycle 0 and 0.66 ± 0.0195 fold-change vs cycle 0, respectively.

Turning to CACTCG, the binding signal with SALL4 ZFC4 WT (HT-SELEX) was 0.397 ± 0.0122 fold-change vs cycle 0; in assay [1], 0.459 ± 0.00566 fold-change vs cycle 0; in assay [2], 0.562 ± 0.0414 fold-change vs cycle 0.

Turning to CCTCAG, the binding signal with SALL4 ZFC4 WT (HT-SELEX) was 0.494 ± 0.0292 fold-change vs cycle 0; in assay [1] it was 0.591 ± 0.0293 fold-change vs cycle 0; in assay [2] it was 0.666 ± 0.0425 fold-change vs cycle 0.

In the case of CGTATA, the results for the binding signal (with SALL4 ZFC4 WT (HT-SELEX); in assay [1]; in assay [2]) were 1.19 ± 0.0262 fold-change vs cycle 0, 1.2 ± 0.0145 fold-change vs cycle 0 and 1.18 ± 0.0335 fold-change vs cycle 0, respectively.

For the sequence GCGATA, the binding signal in the assay with SALL4 ZFC4 WT (HT-SELEX) was found to be 0.515 ± 0.0117 fold-change vs cycle 0; in assay [1], 0.534 ± 0.0163 fold-change vs cycle 0; in assay [2], 0.668 ± 0.0315 fold-change vs cycle 0.

In the case of ACGTTA, the binding signal in the assay with SALL4 ZFC4 WT (HT-SELEX) stood at 1.26 ± 0.034 fold-change vs cycle 0; in assay [1] it was 1.37 ± 0.0435 fold-change vs cycle 0; in assay [2], 1.29 ± 0.0362 fold-change vs cycle 0.

Consider AGAGGA, for which the binding signal in the assay with SALL4 ZFC4 WT (HT-SELEX) amounted to 0.933 ± 0.0495 fold-change vs cycle 0; in assay [1] it was 1.09 ± 0.0506 fold-change vs cycle 0; in assay [2] it was 1.07 ± 0.0639 fold-change vs cycle 0.

Regarding TTGAAA, the binding signal with SALL4 ZFC4 WT (HT-SELEX) turned out to be 1.92 ± 0.106 fold-change vs cycle 0; in assay [1], 1.88 ± 0.0943 fold-change vs cycle 0; in assay [2], 1.7 ± 0.131 fold-change vs cycle 0.
